Rtt109 Vps75: inhibitors of Candida albicans Rtt109/Vps75 histone acetyltransferase; Q5AAJ8; purified Rtt109/Vps75, ThioGlo CoA-SH fluorescence, 4 h; inhibition, % at 34.9 µM; actives 0.16% (n = 330,000); AID 540336;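 active = inhibition of at least 50% in every replicate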
HTR2A ag: mouse HTR2A agonism via beta-arrestin recruitment | activation, % at 7.6 µM | P35363 | actives 0.66% (n = 360,000) | CHO-K1 mHTR2A beta-arrestin complementation, luminescence; percent of 30 µM serotonin response | AID 624169;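 active = activation above a run cutoff, the mean activation of all tested compounds plus 3 SD, cut at about 14% in these data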
Target sequence (P35363 whole entry, looked up): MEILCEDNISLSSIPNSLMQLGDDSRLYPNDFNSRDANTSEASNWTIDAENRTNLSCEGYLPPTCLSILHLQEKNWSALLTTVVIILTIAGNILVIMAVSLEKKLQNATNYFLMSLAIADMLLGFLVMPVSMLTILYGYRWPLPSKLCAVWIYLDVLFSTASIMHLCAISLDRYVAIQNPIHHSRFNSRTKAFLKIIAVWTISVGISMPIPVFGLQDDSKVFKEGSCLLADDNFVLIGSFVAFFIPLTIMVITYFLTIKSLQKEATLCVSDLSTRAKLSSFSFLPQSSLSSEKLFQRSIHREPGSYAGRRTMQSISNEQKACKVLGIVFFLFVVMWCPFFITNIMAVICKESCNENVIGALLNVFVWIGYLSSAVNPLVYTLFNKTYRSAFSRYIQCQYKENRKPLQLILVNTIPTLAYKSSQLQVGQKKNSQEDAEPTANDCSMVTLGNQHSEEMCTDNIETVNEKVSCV
NOD2 RIPK2 PPI: NOD2-RIPK2 protein interaction inhibition; CHO BLA complementation NOD2-RIPK2, CCF4 ratio; inhibition, % at 4.98 µM; O43353; actives 0.38% (n = 360,000); in the data active = inhibition above about 21%
TLR4 MyD88 comp: TLR4-MyD88 interaction inhibition in cells. AID 861. inhibition, % at 8.4 µM. HeLa CL3-4 TLR4/MyD88 BLA complementation, FRET ratio. actives 0.18% (n = 200,000); in the data active = inhibition above about 25%
TLR9-MyD88 block: inhibitors of human TLR9-MyD88 binding. Q9NR96+Q99836. CHO BLA complementation TLR9-MyD88, CCF4 FRET ratio. inhibition, % at 4.98 µM. actives 0.21% (n = 340,000). AID 504734;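 active = inhibition above the mean over all tested compounds plus 3 SD, cut at about 21% in these data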
LANA-H2A inh: blocks KSHV LANA binding to histone H2A/H2B; actives 0.6% (n = 320,000); Q9QR71; cell-free LANA-H2A/H2B peptide, fluorescence polarization; inhibition, % (concentration not given with the values); in the data active = inhibition mostly above about 10%, no sharp cut-off; inactive = mostly below about 6.7%
OPRM1 ag: counter-screen for mouse HTR2A agonists: human mu opioid receptor agonists. activation, % at 9.3 µM. shares compounds with HTR2A ag. actives 5.3% (n = 2,300). AID 624380. U2OS OPRM1 beta-arrestin PathHunter, luminescence; DMSO 0%, DAMGO 9.3 µM 100%;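 active = mean activation above the mean of DMSO-only wells plus 3 SD, cut at about 0.5% in these data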
m5-HT2A ag conf: mouse HTR2A agonism confirmed | activation, % at 7.6 µM | AID 624381 | shares compounds with HTR2A ag | CHO-K1 PathHunter beta-arrestin recruitment, luminescence; DMSO 0%, 30 µM serotonin 100% | actives 19% (n = 2,300);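 active = mean activation across triplicates above the hit threshold derived in the original primary screen, cut at about 15% in these data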
A number is an active result; i = inactive; nt = no result given; ! = not confirmed by another sample. Compounds with a hit are over-represented: about 1.8% of the library has one in this group of screens.

SMILES	Rtt109 Vps75	HTR2A ag	NOD2 RIPK2 PPI	TLR4 MyD88 comp	TLR9-MyD88 block	LANA-H2A inh	OPRM1 ag	m5-HT2A ag conf
CCOc1ccc(NC2c3ccccc3C(=O)N2Cc2ccco2)cc1 (stereo unspecified)	i	38	i	i	i	i	i	i
CCOC(=O)N1CCC(N2CCCC(C(=O)c3ccccc3OC)C2)CC1 (stereo unspecified)	i	27	i	i	i	i	i	54
CC(C(=O)Nc1ccc(S(=O)(=O)N2CCCC2)cc1)N1CCN(C(=O)c2ccco2)CC1 (stereo unspecified)	i	i	i	i	i	i	nt	nt
COC(=O)C1CCN(CCCOc2ccc(CN3CCN(c4ccc([N+](=O)[O-])cc4)CC3)cc2)CC1	i	25	i	i	i	i	i	75
O=C(CCC(=O)c1ccccc1)NCCc1c[nH]c2ccccc12	i	21	i	i	i	i	i	i
CCS(=O)(=O)c1ccc(Sc2nncn2C)c([N+](=O)[O-])c1	i	15	i	i	i	i	i	i
O=C(Cc1ccccc1)NNC1CC(=O)N(c2ccc(Oc3ccccc3)cc2)C1=O (stereo unspecified)	i	17	i	nt	i	i	i	i
CN(CC(=O)Nc1ccc(F)c(F)c1F)C(=O)CN1C(=O)C2CCCCC2C1=O (stereo unspecified)	i	15	i	nt	i	i	i	i
O=C(COc1ccccc1)NC1CCSC1=O (stereo unspecified)	i	21	i	i	i	i	i	i
O=C(NC1CCN(Cc2ccccc2)CC1)c1cc(S(=O)(=O)Nc2ccc(F)cc2)ccc1Cl	i	i	i	nt	i	nt	nt	nt
Clc1ccc(CN2CCN(c3ncccn3)CC2)cc1	i	29	i	nt	i	i	i	117
Clc1ccc(CN2CCN(c3ncccn3)CC2)cc1Cl	i	27	i	nt	i	i	i	112
COc1ccc(NC(=O)CN(C)CC(=O)NCC(=O)Nc2ccc(F)cc2)cc1	i	15.9	i	nt	i	i	i	i
CC(=O)NS(=O)(=O)c1ccc(NC(=S)NC(=O)C(C)C)cc1	i	i	i	i	i	nt	nt	nt
CCN(CC)C(=O)CSc1ccc(C(F)(F)F)cc1[N+](=O)[O-]	i	i	i	i	i	i	nt	nt
c1ccc(Nc2nc(N3CCNCC3)nc(N3CCOCC3)n2)cc1	i	23	i	i	i	i	i	i
COCCNC(=S)N(C)[C@H]1C[C@H]2c3cc(Oc4ccccc4C)ccc3CCN2C(=O)[C@H]1[C@H](C)O	nt	i	i	nt	i	nt	nt	nt
CCn1c(CC(=O)Nc2ccccc2)nnc1SCC(=O)Nc1nnc(C)s1	i	i	i	nt	i	i	nt	nt
COc1ccc2cc(C(=O)N3CCc4ccccc43)[nH]c2c1	i	i	i	nt	i	i	nt	nt
O=C1Nc2ccc(Br)cc2/C1=C/C(=O)c1ccccc1	i	i	i	nt	i	nt	nt	nt
CC(C(=O)NCc1ccc(F)cc1)n1ccc2cc(S(=O)(=O)N3CCCC3)ccc21 (stereo unspecified)	i	15.2	i	nt	i	i	i	i
CCN(CC)CCCNC(=O)c1cc(-c2ccc(O)cc2)on1	i	i	i	i	i	i	nt	nt
O=C(CCCc1ccccc1)N1CCN(C2CCCCC2)CC1	i	25	i	nt	i	i	0.8	i
CC(C)(C)OC(=O)Nc1ccccc1-n1nnnc1C(C(=O)c1ccc(F)cc1)N1CCN(c2ccccn2)CC1 (stereo unspecified)	nt	i	i	nt	nt	nt	nt	nt
Cc1cccc(NC(=O)CN(c2ccc(C(C)C)cc2)S(=O)(=O)c2c(C)nn(C)c2C)n1	i	16	i	i	i	i	i	i
SMILES	Rtt109 Vps75	HTR2A ag	NOD2 RIPK2 PPI	TLR4 MyD88 comp	TLR9-MyD88 block	LANA-H2A inh	OPRM1 ag	m5-HT2A ag conf
CCOC(=O)C1=CCC(c2ccc(Cl)cc2)N(S(=O)(=O)c2ccc(C)cc2)C1 (stereo unspecified)	nt	i	i	nt	nt	nt	nt	nt
CN(CC(=O)Nc1cccc(Cl)c1)C1=NS(=O)(=O)c2ccccc21	i	i	i	nt	i	i	nt	nt
COc1cc(-c2nnc(-c3cc(OC)c(OC)c(OC)c3)o2)cc(OC)c1OC	i	17.4	i	i	i	i	i	i
CCc1ccc(NC(=O)C(=O)c2ccccc2NC(C)=O)cc1	i	i	i	nt	i	i	nt	nt
COc1ccc(-n2c(SCC(=O)NCC3CCCO3)nc3c(c2=O)SCC3)cc1 (stereo unspecified)	i	15	i	nt	i	i	i	i
O[C@@H](c1cc(C(F)(F)F)nc2c(C(F)(F)F)cccc12)[C@H]1CCCCN1	i	26	i	nt	i	i	0.9	i
CC(=NNC(=O)c1cc(C)nc2ccccc12)c1ccc(N2CCOCC2)cc1	i	i	i	nt	i	i	nt	nt
Cc1cc(Cl)nc(-n2nc(C)cc2C)n1	nt	16	i	nt	nt	i	i	i
O=C(Nc1ccc2[nH]ccc2c1)c1cccs1	i	15	i	nt	i	i	0.9	i
CCCCNC(=O)C1(C)CCN1C(=O)c1cc(-c2cccs2)oc1C (stereo unspecified)	nt	i	i	nt	nt	nt	nt	nt
COc1ccccc1NC(=O)c1ccccc1SCC(=O)N1CCCC1	nt	14.5	i	nt	i	nt	i	i
C=C1C(=O)C2=CC1CCC(=O)C1(C)CCC(OC(C)=O)C(C)(C)C1CC2O (stereo unspecified)	i	i	i	nt	i	nt	nt	nt
COc1ccc(C(C(=O)NC2CCCC2)N(Cc2ccccc2)C(=O)c2snc(C(N)=O)c2N)cc1OC (stereo unspecified)	i	16	i	nt	i	i	i	i
CCCCc1c(-c2ccccc2OC)ncn1C1CCCC1	nt	i	i	nt	nt	nt	nt	nt
COC(=O)C[C@H]1C[C@H]2c3cc(NS(=O)(=O)c4ccc(OC)cc4)ccc3O[C@H]2[C@H](CO)O1	nt	i	i	nt	i	nt	nt	nt
CN(C)c1ccc(-c2ccnc3c2CC(C)(C(=O)NCCC(F)(F)F)O3)cc1 (stereo unspecified)	nt	i	i	nt	nt	nt	nt	nt
CCc1ccc(OCC(O)CN2CCN(c3ccccc3)CC2)cc1 (stereo unspecified)	i	15!	i	i	i	i	i	29
COc1ccc(CC(=O)N[C@@H]2c3cc(OC)c(OC)cc3C[C@H]2O)cc1	i	18	i	nt	i	nt	i	i
CN(C(=O)CCNC(=O)Cn1cnc2ccccc2c1=O)c1ccccc1F	i	i	i	nt	i	i	nt	nt
c1ccc(COc2ccc(CN3CCN(c4ccccn4)CC3)cc2)cc1	i	27	i	i	i	i	i	99

Screening results as filed in PubChem.
